Experimental findings from PubChem BioAssay (Tox21) are described below.

Values without a mark were called inactive. Results filed as inconclusive are left out. Active and inactive are the calls of the source. Unless noted, calls come from the whole dose curve; as a rule, active = well fitted curve in the direction sought with a large enough effect in the repeat runs; inconclusive = weak or mixed curves; inactive = no such curve, though single readings can be large; an effect the other way counts as inactive or inconclusive.

Assay [1] deals with Thyrotropin receptor (Homo sapiens) (UniProt P16473). The assay can be described thus: qHTS assay to identify small molecule antagonists of the thyroid stimulating hormone receptor (TSHR) signaling pathway (AID 1259385; calls by dose curve; note: nearly all actives have a fitted effect of over 20% in size). The procedure, abridged:
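TSHR-HEK293 cells (800/well) plated 18 h, then compounds with Ro20-1724 and TSH at 1.5 ng/mL final, 30 min at room temperature. cAMP quantified by HTRF (cAMP-d2/anti-cAMP-cryptate, 1 h); 15 concentrations in triplicate.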
Background: qHTS replaces the single test concentration by a dilution series.

Assay [2] in a line: qHTS assay to identify small molecule agonists of the estrogen receptor alpha (ER-alpha) signaling pathway in the presence of an antagonist - cell viability counter screen (AID 1259386).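 Note: series mostly up to about 92 µM; cells exposed to compounds for 22 h at 37 °C before the viability read; nearly all actives have a fitted effect of over 30% in size.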 The method, boiled down:
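Cytotoxicity was measured in parallel with the ERE-luciferase agonist screen, in the same wells. The cells were VM7Luc4E2, which endogenously express ER-alpha, and treatment was with compounds plus 10.0nM ICI-182,780 for 22hr.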

Assay [3] concerns the target Progesterone receptor (Homo sapiens) (UniProt P06401). The assay can be described thus: qHTS assay to identify small molecule agonists of the progesterone receptor (PR) signaling pathway (AID 1346784; calls by dose curve; note: nearly all actives have a fitted effect of over 30% in size). The method, boiled down:
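PR-UAS-bla HEK 293T cells carrying a UAS-driven beta-lactamase reporter were seeded in medium with 2% charcoal-stripped FBS, preincubated 6 hr at 37C, then exposed to compounds in DMSO for 16 hr; agonism was read by LiveBLAzer B/G FRET fluorescence.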

The target is the same in assay [4]. Nature of the assay: qHTS assay to identify small molecule antagonists of the progesterone receptor (PR) signaling pathway (AID 1346795; active = well fitted inhibition curve with a large enough effect in the signal ratio in the repeat runs, not every such curve was filed as active; the % refers to the signal ratio). The procedure, abridged:
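PR-UAS-bla HEK293T cells carrying a UAS-driven beta-lactamase reporter were plated in medium with 2% charcoal-stripped FBS and rested 6 hr at 37C. Compounds were added with 1 nM R5020 (final) for 16 hr, then FRET substrate loaded 2 hr at room temperature.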

Assay [5] in a line: qHTS assay to identify small molecule antagonists of the TGF-beta/Smad signaling pathway - cell viability counter screen (AID 1346824). Note: nearly all actives have a fitted effect of over 50% in size. The method, boiled down: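 SBE-bla HEK 293T cells, incubated overnight, then compound plus 0.25 ng/mL TGF-beta1 (stock added) for 5 hr at 37 C. Viability was read in the same wells by CellTiter-Glo luminescence after 30 min at room temperature.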

Assay [6] in a line: qHTS assay to identify small molecule agonists of the TGF-beta/Smad signaling pathway - cell viability counter screen (AID 1346829). Note: top concentration of the series differs between compounds; nearly all actives have a fitted effect of over 45% in size. The procedure, abridged:
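Tox21 qHTS format: SBE-bla HEK 293T cells treated with DMSO-dissolved compounds for 5 hr; CellTiter-Glo luminescence after 30 min at room temperature.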

Assay [7] in a line: qHTS assay to identify small molecule agonists of the TGF-beta/Smad signaling pathway (AID 1346859; active = well fitted activation curve with a large enough effect in the signal ratio in the repeat runs, not every such curve was filed as active; the % refers to the signal ratio; note: series mostly up to about 77 µM). The procedure, abridged: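 HEK 293T cells stably carrying a beta-lactamase reporter driven by the Smad binding element were seeded overnight, exposed to DMSO-dissolved compounds for 5 hr at 37 C, 5% CO2, then loaded with FRET substrate for 2 hr at room temperature.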
Assay [8] addresses Thyrotropin-releasing hormone receptor (Homo sapiens) (UniProt P34981). Nature of the assay: qHTS assay to identify small molecule antagonists of the thyrotropin-releasing hormone receptor (TRHR) signaling pathway (AID 1346877; active = well fitted inhibition curve with a large enough effect in the repeat runs, not every such curve was filed as active; note: series mostly up to about 51 µM). The method, boiled down: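 Antagonism is measured as suppression of the calcium response to 1 nM TRH in TRHR-HEK293 cells that have been dye-loaded for 2 h at 37 °C after overnight plating. Each compound is tested at 15 concentrations in triplicate.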

The target is the same in assay [9]. Nature of the assay: qHTS assay to identify small molecule agonists of the thyrotropin-releasing hormone receptor (TRHR) signaling pathway (AID 1346891; calls by dose curve; note: series mostly up to about 58 µM). The method, boiled down: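 TRHR-expressing HEK293 cells were plated 18 h at 37 °C/5% CO2, loaded with calcium dye 2 h at 37 °C, then given compound in DMSO; fluorescence was read kinetically for 3 min at 1 s intervals.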

Assay [10] can be described thus: Human pregnane X receptor (PXR) small molecule agonists, qHTS cell viability counter screen (AID 1346977). Note: nearly all actives have a fitted effect of over 50% in size. The procedure, abridged: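 PXR-Luc HepG2 cells in medium with 5% charcoal-stripped FBS were pre-incubated 5hr, then exposed to compounds for 24hr at 37C. Viability was read in the same wells by CellTiter-Fluor fluorescence, reagent added after 23hr with a 1hr incubation.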

Assay [11] can be described thus: Caspase-3/7 induction in HepG2 cells by small molecules, qHTS assay (AID 1346978). Note: nearly all actives have a fitted effect of over 15% in size. The procedure, abridged: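 Wild-type HepG2 cells, 2,000/well, settled 5 hr at 37 C and 5% CO2, then compound-treated for 17 hr; caspase-3/7 activity read by luminescent Caspase-Glo 3/7 after 30 min at room temperature.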
Assay [12] in a line: Caspase-3/7 induction in CHO-K1 cells by small molecules, qHTS cell viability counter screen (AID 1346979). Note: nearly all actives have a fitted effect of over 35% in size. The method, boiled down: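 Wild-type CHO-K1 cells were seeded at 1,500 per well, rested 5hr at 37 C, then exposed to compounds in DMSO. After 16hr, CellTiter-Fluor reagent was added and fluorescence read 1hr later as the viability measure.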
A short description of assay [13]: Caspase-3/7 induction in CHO-K1 cells by small molecules, qHTS assay (AID 1346980). Note: nearly all actives have a fitted effect of over 15% in size. The procedure, abridged: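 Wild-type CHO-K1 cells exposed to compounds for 17hr at 37 C, 5% CO2. Caspase-3/7 activity then measured by Caspase-Glo 3/7 luminescence after 30min at room temperature.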
Assay [14] can be described thus: Caspase-3/7 induction in HepG2 cells by small molecules, qHTS cell viability counter screen (AID 1346981). Note: series mostly up to about 92 µM; nearly all actives have a fitted effect of over 30% in size. The procedure, abridged: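 Cell viability is measured as a cytotoxicity counter screen alongside the Caspase-Glo 3/7 readout in identical wells. Wild-type HepG2 cells are treated with test compounds for 16 hr at 37 C before CellTiter-Fluor addition and a 1-hr incubation.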

The target of assay [15] is Nuclear receptor subfamily 1 group I member 2 (Homo sapiens) (UniProt O75469). The assay can be described thus: Human pregnane X receptor (PXR) small molecule agonists, qHTS assay (AID 1346982). Note: nearly all actives have a fitted effect of over 35% in size. Note: potency is the fitted concentration of half-maximal effect. The procedure, abridged:
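Cells: HepG2 stably carrying PXR-Luc. Medium held 5% charcoal-stripped FBS. Compounds in DMSO added after 5 hr plating, incubated 24 hr, then luminescence quantified with ONE-Glo.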

Assay [16] in a line: qHTS assay to identify small molecule antagonists of the progesterone receptor (PR) signaling pathway - cell viability counter screen (AID 1346798). Note: nearly all actives have a fitted effect of over 50% in size. Note: potency is the fitted concentration of half-maximal effect. The procedure, abridged:
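PR-UAS-bla HEK293T cells in medium with 2% charcoal-stripped FBS were treated with compounds plus R5020 for 16 hr at 37C. Cell viability was then read by CellTiter-Glo luminescence after 30 min at room temperature in the same wells.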

Assay [17] can be described thus: qHTS assay to identify small molecule agonists of the progesterone receptor (PR) signaling pathway - cell viability counter screen (AID 1346799; calls by dose curve; note: nearly all actives have a fitted effect of over 45% in size). The procedure, abridged:
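PR-UAS-bla HEK293T cells, 3,000 per well in medium with 2% charcoal-stripped FBS, were preincubated 6 hr at 37C, then exposed to compounds for 16 hr; viability was read as CellTiter-Glo luminescence after 30 min at room temperature.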

The target in assay [18] is Nuclear receptor subfamily 1 group I member 2 (Rattus norvegicus) (UniProt Q9R1A7). Nature of the assay: Rat pregnane X receptor (rPXR) activation by small molecules, qHTS assay (AID 1346983). Note: nearly all actives have a fitted effect of over 20% in size. The settings on record: rPXR luciferase reporter cells, One-Glo luminescence, 24 h; max activation: active compounds read high. The procedure, abridged: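 Cell-based rPXR activation assay: rPXR cells, 2,000 per well, rested 5hr at 37 C, then exposed to compounds in DMSO for 24 hr at 37 C. Luciferase activity read by One-Glo luminescence after 30 min at room temperature.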
Chain of Nuclear receptor subfamily 1 group I member 2 (Rattus norvegicus) (Q9R1A7 whole entry, looked up): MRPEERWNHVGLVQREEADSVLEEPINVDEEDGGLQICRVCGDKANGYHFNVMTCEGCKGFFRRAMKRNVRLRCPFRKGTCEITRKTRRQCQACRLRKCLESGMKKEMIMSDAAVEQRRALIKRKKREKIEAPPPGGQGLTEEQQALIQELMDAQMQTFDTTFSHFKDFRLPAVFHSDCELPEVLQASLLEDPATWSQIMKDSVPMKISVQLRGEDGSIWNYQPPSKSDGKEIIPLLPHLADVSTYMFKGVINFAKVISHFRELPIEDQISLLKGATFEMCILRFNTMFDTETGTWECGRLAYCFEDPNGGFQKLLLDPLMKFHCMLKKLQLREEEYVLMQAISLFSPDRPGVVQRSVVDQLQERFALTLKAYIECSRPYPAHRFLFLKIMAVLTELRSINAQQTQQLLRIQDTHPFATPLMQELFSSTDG

The target in assay [19] is Nuclear receptor subfamily 1 group I member 2 (Homo sapiens) (UniProt O75469). The assay can be described thus: CYP3A4 induction through human pregnane X receptor (PXR) by small molecules, qHTS assay (AID 1346984). Note: nearly all actives have a fitted effect of over 40% in size. The method, boiled down:
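Quantitative HTS in DPX-2 cells, i.e. HepG2 transfected with PXR response element and CYP3A4-promoter luciferase. Compounds in DMSO incubated 24hr at 37C; then P450-Glo CYP3A4 substrate, 3uM final, 3hr; One-Glo luminescence.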

The target is the same in assay [20]. The assay can be described thus: Human pregnane X receptor (PXR) activation by small molecules, qHTS assay (AID 1346985). Note: nearly all actives have a fitted effect of over 40% in size. The method, boiled down:
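DPX-2 cells (HepG2 co-transfected with a PXR response element and a CYP3A4-promoter luciferase construct) were seeded at 2,000 per well, rested 5 hr at 37C, then exposed to DMSO-dissolved compounds for 24 hr. Activation was read as luciferase luminescence.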
% is set by controls: 0 for no effect and ±100 for the full control effect.

Chain of Thyrotropin receptor (Homo sapiens) (P16473 whole entry, looked up): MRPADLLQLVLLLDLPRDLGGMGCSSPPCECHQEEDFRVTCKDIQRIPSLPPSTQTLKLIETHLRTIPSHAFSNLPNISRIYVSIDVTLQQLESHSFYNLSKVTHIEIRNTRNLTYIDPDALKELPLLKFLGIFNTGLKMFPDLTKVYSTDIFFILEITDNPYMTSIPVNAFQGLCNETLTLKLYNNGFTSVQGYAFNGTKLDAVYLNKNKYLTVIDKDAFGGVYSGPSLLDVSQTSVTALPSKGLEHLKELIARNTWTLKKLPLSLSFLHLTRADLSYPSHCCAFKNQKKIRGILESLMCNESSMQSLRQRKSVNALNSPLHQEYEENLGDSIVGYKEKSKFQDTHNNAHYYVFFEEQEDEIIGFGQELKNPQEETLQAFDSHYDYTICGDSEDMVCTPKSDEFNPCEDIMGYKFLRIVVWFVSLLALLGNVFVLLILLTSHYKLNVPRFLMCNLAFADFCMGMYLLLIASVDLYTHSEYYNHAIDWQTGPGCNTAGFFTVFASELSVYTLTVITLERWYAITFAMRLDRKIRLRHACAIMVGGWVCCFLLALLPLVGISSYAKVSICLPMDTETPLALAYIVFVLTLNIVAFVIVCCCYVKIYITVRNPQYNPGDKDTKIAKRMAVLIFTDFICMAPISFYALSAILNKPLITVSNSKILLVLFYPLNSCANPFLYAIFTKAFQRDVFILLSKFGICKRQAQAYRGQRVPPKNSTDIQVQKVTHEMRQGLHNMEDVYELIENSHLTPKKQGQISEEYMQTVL
Chain of Thyrotropin-releasing hormone receptor (Homo sapiens) (P34981 whole entry, looked up): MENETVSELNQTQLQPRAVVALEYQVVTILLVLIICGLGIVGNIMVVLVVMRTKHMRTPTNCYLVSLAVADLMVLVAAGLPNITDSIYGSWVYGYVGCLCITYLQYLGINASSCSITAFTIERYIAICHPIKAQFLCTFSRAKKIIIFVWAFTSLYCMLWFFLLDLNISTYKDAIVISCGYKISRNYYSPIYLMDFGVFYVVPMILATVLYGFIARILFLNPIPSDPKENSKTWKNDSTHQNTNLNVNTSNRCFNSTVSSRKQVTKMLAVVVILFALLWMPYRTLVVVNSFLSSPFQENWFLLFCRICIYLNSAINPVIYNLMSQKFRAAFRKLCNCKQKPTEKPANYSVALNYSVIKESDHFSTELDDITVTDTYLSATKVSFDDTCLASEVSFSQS
Chain of Progesterone receptor (Homo sapiens) (P06401 whole entry, looked up): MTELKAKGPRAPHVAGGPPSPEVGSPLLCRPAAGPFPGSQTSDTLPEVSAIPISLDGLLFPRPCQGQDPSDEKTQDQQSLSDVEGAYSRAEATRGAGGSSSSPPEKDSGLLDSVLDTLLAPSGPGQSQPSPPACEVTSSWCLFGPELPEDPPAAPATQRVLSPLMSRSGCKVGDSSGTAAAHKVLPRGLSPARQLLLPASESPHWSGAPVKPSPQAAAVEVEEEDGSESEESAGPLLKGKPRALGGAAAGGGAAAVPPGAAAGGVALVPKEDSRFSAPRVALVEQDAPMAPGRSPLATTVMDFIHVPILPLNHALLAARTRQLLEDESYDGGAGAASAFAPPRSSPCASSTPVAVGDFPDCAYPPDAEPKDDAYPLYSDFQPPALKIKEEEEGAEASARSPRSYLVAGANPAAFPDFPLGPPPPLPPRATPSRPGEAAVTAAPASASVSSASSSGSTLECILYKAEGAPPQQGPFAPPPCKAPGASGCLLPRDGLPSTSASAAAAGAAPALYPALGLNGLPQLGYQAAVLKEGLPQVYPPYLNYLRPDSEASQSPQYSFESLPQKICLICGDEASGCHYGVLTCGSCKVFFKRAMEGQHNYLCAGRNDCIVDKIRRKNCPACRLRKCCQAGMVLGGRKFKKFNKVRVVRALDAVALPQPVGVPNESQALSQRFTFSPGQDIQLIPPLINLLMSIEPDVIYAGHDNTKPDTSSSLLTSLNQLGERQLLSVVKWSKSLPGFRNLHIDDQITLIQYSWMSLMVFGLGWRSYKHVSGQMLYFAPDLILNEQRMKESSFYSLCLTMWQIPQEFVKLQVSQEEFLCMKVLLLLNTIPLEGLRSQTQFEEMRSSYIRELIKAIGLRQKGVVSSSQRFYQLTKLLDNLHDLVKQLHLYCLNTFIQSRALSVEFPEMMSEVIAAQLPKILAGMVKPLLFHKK
Chain of Nuclear receptor subfamily 1 group I member 2 (Homo sapiens) (O75469 whole entry, looked up): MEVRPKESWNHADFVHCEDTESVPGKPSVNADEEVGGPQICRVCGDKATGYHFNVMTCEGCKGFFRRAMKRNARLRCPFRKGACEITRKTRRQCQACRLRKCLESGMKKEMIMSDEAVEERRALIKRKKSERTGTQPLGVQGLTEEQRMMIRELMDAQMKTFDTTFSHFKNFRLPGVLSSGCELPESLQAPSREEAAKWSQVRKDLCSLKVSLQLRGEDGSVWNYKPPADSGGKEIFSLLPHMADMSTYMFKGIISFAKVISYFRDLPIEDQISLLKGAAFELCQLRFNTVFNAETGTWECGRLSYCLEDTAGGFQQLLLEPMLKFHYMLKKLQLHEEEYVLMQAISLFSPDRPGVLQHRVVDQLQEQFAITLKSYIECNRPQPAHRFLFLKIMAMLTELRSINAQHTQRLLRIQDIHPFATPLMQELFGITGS

Consider `Brc1cc(Br)c(Oc2cc(Br)c(Br)cc2Br)cc1Br`, for which the Potency entry in assay [1], in assay [2], in assay [3], in assay [4], in assay [5] and in assay [6] was “inactive” in each case. Moreover, the Potency entry in assay [7], in assay [9], in assay [10], in assay [11], in assay [12] and in [13] was “inactive” each time. Further, in assay [14], the Potency entry was “inactive”. Moreover, in assay [8], the call was inactive. In assay [15], the Potency was 29.9 µM (active).
Regarding `CCCCCCCC/C=C\CCCCCCCCO`, the Potency entry in assay [1], in assay [2], in assay [3], in assay [16], in assay [5] and in [6] was “inactive” each time. Moreover, the Potency result in [7], in assay [9], in assay [10], in [11], in assay [12] and in assay [13] was “inactive” each time. Moreover, the Potency entry in [14] was “inactive”. Further, the call in assay [8] was inactive. In addition, in assay [15], the Potency was 30.6 µM (active).
As for `c1ccc2sc(SN(C3CCCCC3)C3CCCCC3)nc2c1`, the Potency result in [1], in assay [2], in assay [3], in assay [16], in assay [5] and in assay [6] was “inactive” each time. Also, the Potency result in assay [7], in [10], in assay [11], in assay [12], in [13] and in [14] was “inactive” each time. In addition, the Potency in assay [15] is 17 µM (active).
In the case of `COc1ccccc1Oc1c(NS(=O)(=O)c2ccc(C(C)(C)C)cc2)nc(-c2ncccn2)nc1OCCO`, the Potency entry in assay [1], in assay [2], in assay [3], in assay [16], in assay [5] and in assay [6] was “inactive” throughout. In addition, the Potency result in assay [7], in assay [9], in assay [11] and in assay [13] was “inactive” each time. In [8], the compound was classed as inactive.
Regarding `COc1ccc(OC(=O)N(CC(=O)O)Cc2ccc(OCCc3nc(-c4ccccc4)oc3C)cc2)cc1`, the Potency result in [1], in assay [2], in [3], in [4], in assay [17] and in [5] was “inactive” in each case. For the same compound, the Potency result in assay [6], in assay [9], in assay [11], in assay [12], in assay [13] and in [14] was “inactive” in each case. In addition, the Potency result in [15] was “inactive”. Moreover, the compound was classed as inactive in [8].
Take `O[C@@H]1CO[C@H]2[C@@H]1OC[C@@H]2O`: the Potency result in assay [1], in assay [2], in assay [3], in assay [4], in [16] and in assay [7] was “inactive” throughout. The Potency entry in [9], in [10], in assay [11], in assay [12], in assay [13] and in assay [14] was “inactive” in each case. In addition, the Potency result in assay [15], in assay [19] and in [20] was “inactive” each time. In addition, the outcome in assay [8] was inactive. For the same compound, the max activation in [18] is -1.59%.
Consider `C[C@@]12CCC[C@H]1[C@@H]1CC[C@H]3C[C@@H](O)CC[C@]3(C)[C@H]1CC2`, for which the Potency entry in assay [1], in assay [2], in assay [3], in [5], in [6] and in assay [7] was “inactive” throughout. Further, the Potency entry in assay [9], in assay [11], in assay [13] and in assay [14] was “inactive” each time. In [16], the Potency was 26.6 µM (active). In addition, the call in assay [8] was inactive.
